According to PubChem BioAssay (NCATS):
Inconclusive results are not listed. The source made the active and inactive calls. Calls come from the whole dose curve; as a rule, active = well fitted inhibition curve with a large enough effect; inconclusive = small, poorly fitted or top-dose-only effect; inactive = flat fitted curve, though single readings scatter.
% is set by controls: 0 for no effect and ±100 for the full control effect.

The compounds below were run against Calcium and integrin-binding protein 1 (Homo sapiens) (UniProt Q99828) (assay: Primary qHTS for Identification of Calcium Integrin Binding Protein 1 (CIB1) Competitor (AID 1508620; note: top concentration of the series differs between compounds)). Details: CIB1-GST / FITC-alphaIIb peptide fluorescence polarization; series mostly up to 114 µM; activity change, negative = inhibition: at the top concentration.
Calcium and integrin-binding protein 1 (Homo sapiens), sequence (Q99828 whole entry, looked up): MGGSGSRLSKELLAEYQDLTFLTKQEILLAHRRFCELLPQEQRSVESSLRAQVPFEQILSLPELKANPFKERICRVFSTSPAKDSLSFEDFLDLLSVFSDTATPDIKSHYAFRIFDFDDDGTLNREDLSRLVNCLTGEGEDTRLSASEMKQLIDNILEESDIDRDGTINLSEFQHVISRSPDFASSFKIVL
Summary of the method: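 Fluorescence polarization competition: GST-tagged CIB1 (1 uM final) preincubated with compound 15 min at room temperature, then FITC-labelled alphaIIb peptide (100 nM final) added. After 15 min at room temperature, polarization read at Ex 480/Em 540.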
O=C(Nc1ccc(F)nc1)Nc1nnc(-c2ccncc2)s1 was tested, and the “activity change, negative = inhibition” value was -0.195% (inactive).
In the case of CC(=O)c1ccc(N2CCN(S(=O)(=O)c3ccc4c(c3)n(C)c(=O)n4C)CC2)cc1, the “activity change, negative = inhibition” value is reported as 17% (inactive).
With O=C(Nc1ccc(Cl)c(C(F)(F)F)c1)Nc1nnc(-c2ccncc2)s1 the Potency was “inactive”.
For CN(Cc1cccs1)c1ncnc2ccc(-c3ccc4cnn(C)c4c3)cc12, the “activity change, negative = inhibition” value was 4.68% (inactive).
For Cc1ccc(OCCn2c(CCNC(=O)c3ccccc3C(F)(F)F)nc3ccccc32)cc1, the “activity change, negative = inhibition” value was 0.445% (inactive).
In the case of Cc1ccc(OCCn2c3c(c4ccccc42)CCN(C(=O)C2CCCCC2)C3)cc1, the “activity change, negative = inhibition” value is reported as 6.58% (inactive).
In the case of CC(=O)Nc1ccc(-c2csc(N3CCC(C(N)=O)CC3)n2)cc1, the “activity change, negative = inhibition” value is reported as -2.3% (inactive).
Fc1ccc(-c2nc(-c3ccncc3)nc3ccccc23)cc1F was tested, and the “activity change, negative = inhibition” value was 1.35% (inactive).
In the case of N=c1c2c(ncn1-c1ccccc1)Oc1ccc3ccccc3c1C2c1ccc2c(c1)OCO2 (configuration not stated), the “activity change, negative = inhibition” value is reported as 4.97% (inactive).
For FC(F)(F)c1cccc(-c2nc(NCc3ccc(-c4cccnc4)cc3)c3ccccc3n2)c1, the “activity change, negative = inhibition” value was 5.81% (inactive).
With CC(=O)N1CCc2cc(S(=O)(=O)Nc3ccc(C)c(C)c3)ccc21 the “activity change, negative = inhibition” value was -1.8% (inactive).
With COc1ccc([S+](=O)([O-])N2CCCN([S+](=O)([O-])c3ccc(OC)c(NC(C)=O)c3)CC2)cc1NC(C)=O the “activity change, negative = inhibition” value was -0.0408% (inactive).
O=C(NC1CCCc2c1cnn2CCO)c1ccccn1 (configuration not stated) was tested, and the “activity change, negative = inhibition” value was 1.06% (inactive).
CN(C)[S+](=O)([O-])c1ccc(-c2cncc(NC(=O)c3cccs3)c2)cc1 was tested, and the “activity change, negative = inhibition” value was -1.81% (inactive).
Oc1ccc(COC2CCCC2)c2cccnc12 was tested, and the “activity change, negative = inhibition” value was -1.54% (inactive).
Cc1cc2c(s1)c1cnn(Cc3c(Cl)cccc3Cl)c(=O)c1n2C was tested, and the “activity change, negative = inhibition” value was 9.2% (inactive).
In the case of O=C(O)c1cccc(-n2cccc2)c1, the “activity change, negative = inhibition” value is reported as -0.414% (inactive).
